# Results as given in PubChem BioAssay (NCATS).
# Records with an inconclusive call do not appear. Where a call stands in place of a potency, no number is given. Calls of active or inactive are those of the source. Calls follow the shape of the dose curve; as a rule, active = well fitted inhibition curve with a large enough effect in the repeat runs; inconclusive = weak or mixed curves; inactive = flat fitted curve, though single readings scatter. Where a SMILES comes first, the peptide text is derived from it. The star is where a group is joined. PhAc = O=C(Cc1ccccc1)*
# Biological target: Cytochrome P450 2D6 (Homo sapiens) (UniProt P10635)
# Sequence (P10635 whole entry, looked up): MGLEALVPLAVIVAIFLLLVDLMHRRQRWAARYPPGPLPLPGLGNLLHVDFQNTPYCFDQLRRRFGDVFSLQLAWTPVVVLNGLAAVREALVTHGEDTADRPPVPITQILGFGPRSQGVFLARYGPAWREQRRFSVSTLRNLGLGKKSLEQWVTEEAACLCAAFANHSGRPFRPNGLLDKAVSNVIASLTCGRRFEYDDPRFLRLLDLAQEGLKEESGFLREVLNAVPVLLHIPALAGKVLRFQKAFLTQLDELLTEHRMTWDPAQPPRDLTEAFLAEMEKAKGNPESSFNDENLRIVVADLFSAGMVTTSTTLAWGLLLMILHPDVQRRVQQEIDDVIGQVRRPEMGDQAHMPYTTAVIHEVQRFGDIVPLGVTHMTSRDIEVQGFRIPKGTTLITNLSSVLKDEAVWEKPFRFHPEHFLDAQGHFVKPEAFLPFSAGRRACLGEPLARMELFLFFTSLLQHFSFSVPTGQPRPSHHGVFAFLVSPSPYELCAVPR
# Test: Cytochrome P450 family 2 subfamily D member 6 (CYP2D6) small molecule antagonists: luciferase biochemical (cell-free) qHTS assay (AID 1645840); also: nearly all actives have a fitted effect of over 55% in size
# Conditions: P450-Glo CYP2D6 enzyme, luciferin luminescence, 1 h; series mostly up to 57.4 µM
# Method in brief: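 P450-Glo CYP2D6 system: proluciferin substrate converted by enzyme to luciferin, read by luminescence proportional to activity. Enzyme-substrate mix with compound 10 min at room temperature, then NADPH regeneration 1 h before detection reagent.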
# Potency is read from the fitted curve at half-maximal effect.
row,Structure (SMILES),Potency
1,NC1=NC2(c3cc(NC(=O)c4ccc(F)cn4)ccc3F)COCC2CS1 (configuration not stated),4.77 µM (active)
2,Cc1ncc(NC(=O)c2ccc(CN3CCN(C)CC3)c(C(F)(F)F)c2)cc1Nc1nccc(-c2cccnc2)n1,10.7 µM (active)
3,Cc1cc(CNC(=O)c2cc(C(=O)NCc3ccc(F)c(C)c3)ncn2)ccc1F,inactive
4,O=C(c1ccc(Cl)c([N+](=O)[O-])c1)N1CCN(c2ccccc2F)CC1,inactive
5,CCOC(=O)CNC(=O)[C@@H]1CCCN1C(=O)Cc1ccccc1 (PhAc-Pro-Gly-OEt),inactive
6,Cc1ccc(Nc2nnc(-c3ccc([N+](=O)[O-])cc3)o2)cc1Cl,inactive
7,CCc1nn(CCO)c(CC)c1Oc1cc(C#N)cc(C#N)c1,inactive
8,Fc1ccc(-c2c3cccc(C(F)(F)F)c3nn2Cc2ccc(F)cc2Cl)cc1,inactive
9,O=C(CCCCC1CCCCC1)N1CCC(c2cnc[nH]2)CC1,5.35 µM (active)
10,FC(F)(F)c1nnc2c(Sc3ccccc3)nc3ccc(Cl)cc3n12,inactive
11,NC(N)=NCCC[C@H](NC(=O)c1sccc1NS(=O)(=O)c1cccc2nsnc12)C(=O)O,inactive
12,COc1ccnc2[nH]cc(C(=O)C(=O)N3CCN(C(=O)c4ccccc4)CC3C)c12 (configuration not stated),3.01 µM (active)
